# Laboratory results taken from PubChem BioAssay (NCATS).
# Values without a mark were called inactive. Inconclusive results are not listed. Where a call stands in place of a potency, no number is given. Activity calls are given as the source filed them.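 How the source made its calls, unless noted: active means compounds whose dose series gives a full or clear partial fitted curve of increased nuclear translocation; inconclusive means weak partial curve or effect only at the top dose; inactive means no dose-dependent translocation response.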
# What was measured:
# [1] = biological target: Glucocorticoid receptor (Homo sapiens) (UniProt P04150); assay: GR-GFP Redistribution (AID 450); details: U2OS GR-GFP nuclear translocation, laser cytometry, 2 h; further: potency means the concentration at half of the fitted maximal effect
# [2] = biological target: Glucocorticoid receptor (Homo sapiens) (UniProt P04150); assay: GR-EFC Redistribution (AID 451; calls by dose curve; further: potency means the concentration at half of the fitted maximal effect); details: CHO-K1 GR-EFC translocation, beta-gal luminescence, 2 h
# Outline: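 Translocation of GR-ED fusion to nuclear EA restores b-gal, read by luminescence after 1 h room-temperature detection. Engineered CHO-K1 biosensor cells, 1,000/well, exposed 2 h at 37 C to titrations up to 46 uM final.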
# [3] = biological target: Mitogen-activated protein kinase 10 (Mus musculus) (UniProt Q61831); assay: JNK3 AlphaScreen Assay (AID 530; active means well fitted curve in either direction with a large enough effect, not every such curve was filed as active;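 further: kinase came from lysate of stimulated human HepG2 cells; signal reports phosphorylation of biotinylated GST-cJun 1-79 at Ser73 with 10 µM ATP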); details: JNK3 lysate, c-Jun phosphorylation; series mostly up to 57.1 µM
# Outline: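 Compound titrations were preincubated 15 minutes at room temperature with substrate, antibody and pre-activated JNK3-containing HepG2 lysate. Reactions were started with 10 uM ATP and stopped with EDTA-containing bead buffer for AlphaScreen detection.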
# [4] = biological target: 3',5'-cyclic-AMP phosphodiesterase 4B (Homo sapiens) (UniProt Q07343); assay: qHTS Assay for Inhibitors of PDE-IV (AID 607; active means well fitted activation curve with a large enough effect in the main read-out, with a control signal flat, not every such curve was filed as active); details: HEK293 ACTOne CNG channel cells, membrane potential fluorescence; series mostly up to 22.9 µM
# Outline: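 The readout is membrane depolarisation from a cAMP-sensing CNG channel, detected with a potential dye at ex 535/em 590. Cells were HEK293-derived (endogenous PDE-IV) at 1000 cells/well, titrated up to 22.9 uM final.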
# [5] = Cell Viability - H-4-II-E (AID 543; active means well fitted curve in the direction sought with a large enough effect; an effect the other way counts as inactive or inconclusive;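 further: potency means the concentration at half of the fitted maximal effect; cells exposed to compound for 40 hours; nearly all actives have a fitted effect of over 35% in size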); details: H-4-II-E rat hepatoma viability; series mostly up to 92.2 µM
# Outline: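 Luminescent ATP signal (CellTiter-Glo) served as the viability read-out, with cytotoxicity seen as a concentration-dependent ATP drop. Cells were treated for 40 hours in complete medium. AC50 values derive from Hill-equation modelling.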
# [6] = Cell Viability - SH-SY5Y (AID 544; active means well fitted curve in the direction sought with a large enough effect; an effect the other way counts as inactive or inconclusive;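 further: potency means the concentration at half of the fitted maximal effect; cells exposed to compound for 40 hours; nearly all actives have a fitted effect of over 55% in size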); details: SH-SY5Y neuroblastoma cell viability; viability change, negative = cytotoxic: at 92.2 µM (top of the series)
# Outline: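 Luminescent ATP read-out (CellTiter-Glo) measures loss of viable SH-SY5Y neuroblastoma cells after 40 hr compound exposure at 37 °C. AC50 values derive from standard Hill modelling of qHTS concentration-response data.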
# [7] = Cell Viability - Mesenchymal (AID 546; active means well fitted curve in the direction sought with a large enough effect; an effect the other way counts as inactive or inconclusive;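 further: cells exposed to compound for 40 hours before reading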); details: mesenchymal cells viability, qHTS; activity change, negative = cytotoxicity: at 91.7 µM (top of the series)
# Outline: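 AC50 values reflect the drop in intracellular ATP in a human kidney mesenchymal line derived from normal glomeruli. Treatment lasts 40 hr at 37 °C in complete medium, and the signal comes from CellTiter-Glo luminescence.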
# [8] = Cellular Toxicity (caspase-3) HepG2 (AID 654; active means well fitted curve in the direction sought with a large enough effect; an effect the other way counts as inactive or inconclusive;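 further: cells exposed to compound for 16 hours before reading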); details: HepG2 caspase-3 activation, luminescence; series mostly up to 92.2 µM
# Outline: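 Cells plated 5 hr at 37 °C, compound added, incubated 16 hr at 37 °C. Caspase-Glo 3/7 reagent followed, 20 min at room temperature, then luminescence read. Activation scored as signal increase; AC50 from Hill fit.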
# [9] = Cellular Toxicity (caspase-3) HUV-EC-C (AID 656; active means well fitted curve in the direction sought with a large enough effect; an effect the other way counts as inactive or inconclusive); details: HUV-EC-C cells, caspase-3 activation (apoptosis), vehicle = 0, 100 µM tamoxifen = 100%; series mostly up to 92.2 µM
# Outline: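 Luminescent caspase-3/7 activation (aminoluciferin substrate cleavage) in HUV-EC-C cells after 16 hr compound exposure, 37°C. Signal normalized to DMSO basal and 100 uM tamoxifen as 100%; AC50 from concentration-response fitted with the Hill equation.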
# [10] = Cellular Toxicity (caspase-3) SHSY5Y (AID 657; active means well fitted curve in the direction sought with a large enough effect; an effect the other way counts as inactive or inconclusive;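 further: cells exposed to compound for 16 hours at 37 °C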); details: SH-SY5Y caspase-3 activation, DMSO zero, 10 µM staurosporine = 100%; series mostly up to 91.7 µM
# Outline: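 Luminescent caspase-3/7 readout (aminoluciferin release) in SH-SY5Y cells after 16 h compound exposure in complete medium. Activity scaled between DMSO basal and 10 uM staurosporine as 100%; concentration-response fitted to Hill equation for AC50.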
# [11] = Cellular Toxicity (caspase-3) BJ (AID 658; active means well fitted curve in the direction sought with a large enough effect; an effect the other way counts as inactive or inconclusive); details: BJ fibroblasts, luminescence, normalized: DMSO 0%, staurosporine 100%; series mostly up to 91.7 µM
# Outline: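 Readout: Caspase-Glo 3/7 luminescence increase in BJ cells after 16 hr treatment at 37 °C. Staurosporine and tamoxifen served as positive controls; AC50 values came from Hill modelling of data normalized to DMSO and 10 uM staurosporine.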
# [12] = Cellular Toxicity (caspase-3) SK-N-SH (AID 661; active means well fitted curve in the direction sought with a large enough effect; an effect the other way counts as inactive or inconclusive); details: SK-N-SH caspase-3 activation, qHTS; series mostly up to 91.7 µM
# Outline: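 Human neuroblastoma SK-N-SH, 1500 cells/well, 5 hr pre-incubation, then compound 16 hr, 37 °C. Caspase-Glo 3/7 reagent, 1 hr RT, luminescence. Norm. to DMSO/10 uM staurosporine; Hill-fit AC50.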
# [13] = Cellular Toxicity (caspase-3) H-4-II-E (AID 663; active means well fitted curve in the direction sought with a large enough effect; an effect the other way counts as inactive or inconclusive;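 further: cells exposed to compound for 16 hr before readout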); details: H-4-II-E rat hepatoma, scaled: DMSO 0%, 100 µM tamoxifen 100%; at 92.2 µM (top of the series)
# Outline: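 Apoptosis induction is scored as increased luminescence from caspase 3/7 substrate cleavage in rat hepatoma H-4-II-E cells exposed to compound for 16 hr. Activity is scaled between DMSO and 100 uM tamoxifen.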
# [14] = Cellular Toxicity (caspase-3) Hek293 (AID 664; active means well fitted curve in the direction sought with a large enough effect; an effect the other way counts as inactive or inconclusive;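 further: cells exposed to compound for 16 h at 37 °C before readout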); details: HEK293 caspase-3 activation, DMSO = 0%, 100 µM tamoxifen = 100%; at 92.2 µM (top of the series)
# Outline: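 Cells plated, 5 hr at 37 °C; compounds added; 16 hr at 37 °C; Caspase-Glo 3/7 reagent, 20 min RT; luminescence read. Activation expressed relative to DMSO and 100 uM tamoxifen, AC50 by Hill model.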
# Chain of 3',5'-cyclic-AMP phosphodiesterase 4B (Homo sapiens) (Q07343 whole entry, looked up): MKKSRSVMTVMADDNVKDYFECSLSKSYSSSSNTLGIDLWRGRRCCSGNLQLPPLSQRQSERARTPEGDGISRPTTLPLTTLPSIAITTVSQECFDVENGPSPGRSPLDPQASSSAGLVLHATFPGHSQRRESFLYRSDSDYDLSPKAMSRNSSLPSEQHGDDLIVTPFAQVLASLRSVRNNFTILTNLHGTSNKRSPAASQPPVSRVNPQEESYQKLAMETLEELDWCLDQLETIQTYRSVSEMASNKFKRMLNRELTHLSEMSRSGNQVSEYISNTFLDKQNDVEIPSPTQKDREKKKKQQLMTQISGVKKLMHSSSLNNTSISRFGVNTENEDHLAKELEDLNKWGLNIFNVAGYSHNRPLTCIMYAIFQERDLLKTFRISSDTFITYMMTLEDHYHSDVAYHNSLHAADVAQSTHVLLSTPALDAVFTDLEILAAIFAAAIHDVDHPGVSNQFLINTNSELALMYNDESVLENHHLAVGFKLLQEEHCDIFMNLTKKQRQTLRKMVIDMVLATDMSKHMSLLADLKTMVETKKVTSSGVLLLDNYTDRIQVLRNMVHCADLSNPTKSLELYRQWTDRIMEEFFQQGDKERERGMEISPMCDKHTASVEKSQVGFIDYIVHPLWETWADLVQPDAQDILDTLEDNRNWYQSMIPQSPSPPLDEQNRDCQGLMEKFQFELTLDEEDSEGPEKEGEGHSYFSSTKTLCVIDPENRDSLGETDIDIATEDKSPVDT
# Chain of Glucocorticoid receptor (Homo sapiens) (P04150 whole entry, looked up, the tested form may be a part): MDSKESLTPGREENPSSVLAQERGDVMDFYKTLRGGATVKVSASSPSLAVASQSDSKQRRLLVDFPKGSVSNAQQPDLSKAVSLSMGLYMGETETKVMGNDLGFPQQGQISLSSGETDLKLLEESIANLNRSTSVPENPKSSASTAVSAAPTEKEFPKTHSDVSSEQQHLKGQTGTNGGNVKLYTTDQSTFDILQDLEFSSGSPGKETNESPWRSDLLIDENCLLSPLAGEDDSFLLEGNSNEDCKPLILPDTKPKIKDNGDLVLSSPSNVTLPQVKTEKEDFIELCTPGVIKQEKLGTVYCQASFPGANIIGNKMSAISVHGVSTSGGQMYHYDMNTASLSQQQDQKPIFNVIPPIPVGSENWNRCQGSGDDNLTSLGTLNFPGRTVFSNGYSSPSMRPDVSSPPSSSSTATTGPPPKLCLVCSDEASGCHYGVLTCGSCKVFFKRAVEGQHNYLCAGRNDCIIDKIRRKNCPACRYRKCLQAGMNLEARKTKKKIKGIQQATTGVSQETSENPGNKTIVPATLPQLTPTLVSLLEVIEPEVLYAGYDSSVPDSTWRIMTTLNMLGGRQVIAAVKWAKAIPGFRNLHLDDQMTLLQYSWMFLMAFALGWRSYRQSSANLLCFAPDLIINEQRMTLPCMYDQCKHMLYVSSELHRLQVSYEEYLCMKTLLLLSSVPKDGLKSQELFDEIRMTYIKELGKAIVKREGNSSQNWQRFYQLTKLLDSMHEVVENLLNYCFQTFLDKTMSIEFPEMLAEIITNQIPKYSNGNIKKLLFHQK
smiles,measurement,setting,value
COC(=O)c1c(C)[nH]c(C)c1C(=O)c1ccccc1Cc1ccccc1,Potency,[1],> 46 µM
same,Potency,[2],> 46 µM
same,Potency,[3],inactive
same,outcome,[4],inactive
CN1CCc2ccccc2Cc2[nH]c3ccccc3c2CC1,Potency,[1],> 46 µM
same,Potency,[2],> 46 µM
same,Potency,[3],inactive
same,outcome,[4],inactive
COc1ccccc1CNCCCCCCNCCCCCCCCNCCCCCCNCc1ccccc1OC,Potency,[1],> 46 µM
same,Potency,[3],inactive
same,outcome,[4],inactive
COc1ccccc1N1CCN(CCN(C(=O)c2ccc(I)cc2)c2ccccn2)CC1,Potency,[1],> 46 µM
same,Potency,[3],inactive
same,outcome,[4],inactive
O=c1[nH]c2cc(Cl)c(Cl)cc2[nH]c1=O,Potency,[1],> 46 µM
same,Potency,[2],> 46 µM
same,outcome,[4],inactive
Cc1ccc(O)c(N=Nc2ccccc2)n1,Potency,[1],> 46 µM
same,Potency,[3],inactive
same,outcome,[4],inactive
O=C(O)[C@@H]1C[C@@H](C(=O)O)N1,Potency,[1],> 46 µM
same,Potency,[3],inactive
Fc1ccc(C(OCCCc2cnc[nH]2)c2ccc(F)cc2)cc1,Potency,[1],> 46 µM
same,Potency,[3],inactive
same,outcome,[4],inactive
Cn1c(=O)c2[nH]c(-c3ccccc3)nc2n(C)c1=O,Potency,[1],> 46 µM
same,Potency,[3],inactive
same,outcome,[4],inactive
COc1cc(/C=C/C(=O)CC(=O)/C=C/c2ccc(O)c(OC)c2)ccc1O,Potency,[1],> 20.6 µM
same,Potency,[3],inactive
same,Potency,[5],31.6 µM (active)
same,Potency,[6],31.6 µM (active)
same,Potency,[7],inactive
same,Potency,[8],inactive
same,outcome,[9],inactive
same,outcome,[10],inactive
same,outcome,[11],inactive
same,Potency,[12],inactive
same,caspase-3 activation,[13],1.39%
same,caspase-3 activation,[14],27.4%
NCCCS(=O)(=O)O,Potency,[1],> 46 µM
same,Potency,[3],inactive
same,outcome,[4],inactive
O=C(O)c1cc(=O)c2ccccc2[nH]1,Potency,[1],> 46 µM
same,Potency,[3],inactive
same,outcome,[4],inactive
CN1CCc2cc(NC(=O)Nc3cccnc3)ccc21,Potency,[1],> 46 µM
same,Potency,[3],inactive
same,outcome,[4],inactive
COC1=C(OC)C(=O)c2ccccc2C1=O,Potency,[1],> 46 µM
same,Potency,[2],> 46 µM
same,outcome,[4],inactive
O=C(O)c1cc([N+](=O)[O-])ccc1NCCCc1ccccc1,Potency,[1],> 46 µM
same,Potency,[3],inactive
same,outcome,[4],inactive
O=C1C(SCCO)=C(SCCO)C(=O)c2ccccc21,Potency,[1],> 46 µM
same,Potency,[3],inactive
same,outcome,[4],inactive
CC(C)NC[C@H](O)COc1cccc2[nH]ccc12,Potency,[1],> 46 µM
same,Potency,[3],inactive
same,outcome,[4],inactive
Cn1cc(C2=C(c3ccc(Cl)cc3Cl)C(=O)NC2=O)c2ccccc21,Potency,[1],> 46 µM
same,Potency,[3],inactive
same,outcome,[4],inactive
CCCn1c(=O)c2[nH]c(-c3ccc(OCC(=O)NCCN)cc3)nc2n(CCC)c1=O,Potency,[1],> 46 µM
same,Potency,[3],inactive
same,outcome,[4],inactive
N#C/C(=C\c1c[nH]c2ccccc12)C(=O)c1ccc(O)c(O)c1,Potency,[1],> 46 µM
same,Potency,[2],> 46 µM
same,outcome,[4],inactive
CN(C)C(N)=NCCC[C@H](N)C(=O)O,Potency,[1],> 46 µM
same,Potency,[3],inactive
same,outcome,[4],inactive
CN(C)c1nc(N)c(C(=O)N=C(N)N)nc1Cl,Potency,[1],> 46 µM
same,Potency,[2],> 46 µM
same,outcome,[4],inactive
Clc1ccc(N2CCN(Cc3c[nH]c4ncccc34)CC2)cc1,Potency,[1],> 46 µM
same,Potency,[2],> 46 µM
same,outcome,[4],inactive
